Laboratory results taken from PubChem BioAssay (Tox21).
Records with an inconclusive call do not appear. The source made the active and inactive calls. Unless noted, the call rests on the fitted dose curve; in most records, active means well fitted curve in the direction sought with a large enough effect in the repeat runs; inconclusive means weak or mixed curves; inactive means no such curve, though single readings can be large; an effect the other way counts as inactive or inconclusive.

What was measured:
[1] = qHTS assay to identify aromatase inhibitors - cell viability counter screen (AID 743084);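 further: cells stimulated with testosterone during compound exposure; nearly all actives have a fitted effect of over 55% in size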; further: potency means the concentration at half of the fitted maximal effect
[2] = target: Aryl hydrocarbon receptor (Homo sapiens) (UniProt P35869); test: qHTS assay to identify small molecule that activate the aryl hydrocarbon receptor (AhR) signaling pathway (AID 743085); further: nearly all actives have a fitted effect of over 15% in size; further: potency means the concentration at half of the fitted maximal effect;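 on activation: HG2L7.5c1 human HepG2 liver cells with stably integrated DRE-driven firefly reporter; series mostly up to about 70 µM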
Chain of Aryl hydrocarbon receptor (Homo sapiens) (P35869 whole entry, looked up): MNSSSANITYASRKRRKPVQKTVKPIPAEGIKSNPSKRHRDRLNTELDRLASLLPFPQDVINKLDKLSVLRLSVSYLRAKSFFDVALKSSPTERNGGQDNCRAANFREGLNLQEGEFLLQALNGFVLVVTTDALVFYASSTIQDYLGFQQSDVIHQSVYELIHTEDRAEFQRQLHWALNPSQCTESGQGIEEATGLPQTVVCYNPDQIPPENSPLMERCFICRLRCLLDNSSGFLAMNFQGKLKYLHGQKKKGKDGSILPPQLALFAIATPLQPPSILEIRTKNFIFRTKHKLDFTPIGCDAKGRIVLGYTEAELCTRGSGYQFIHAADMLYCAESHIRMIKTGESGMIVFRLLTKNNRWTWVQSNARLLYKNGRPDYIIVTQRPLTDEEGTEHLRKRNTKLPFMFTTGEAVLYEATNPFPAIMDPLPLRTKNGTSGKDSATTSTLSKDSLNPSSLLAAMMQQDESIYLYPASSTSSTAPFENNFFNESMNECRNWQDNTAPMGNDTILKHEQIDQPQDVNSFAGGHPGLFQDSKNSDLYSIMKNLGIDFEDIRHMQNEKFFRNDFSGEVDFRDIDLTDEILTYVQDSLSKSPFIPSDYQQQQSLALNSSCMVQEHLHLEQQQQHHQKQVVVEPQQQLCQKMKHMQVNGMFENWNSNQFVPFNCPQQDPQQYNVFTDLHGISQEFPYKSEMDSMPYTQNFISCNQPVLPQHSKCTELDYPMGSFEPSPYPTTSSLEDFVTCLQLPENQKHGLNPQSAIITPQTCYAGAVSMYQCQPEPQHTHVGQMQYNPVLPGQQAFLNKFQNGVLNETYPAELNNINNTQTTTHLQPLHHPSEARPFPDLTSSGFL
How it was run: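 Reporter assay in engineered HepG2 line HG2L7.5c1, whose plasmid carries twenty dioxin responsive elements upstream of firefly luciferase. Treatment lasted 24 h at 37C; ONE-Glo luminescence gauged induction.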

[3] = qHTS assay to identify small molecule that activate the aryl hydrocarbon receptor (AhR) signaling pathway - cell viability counter screen (AID 743086);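 further: HepG2 liver cells carrying the AhR DRE luciferase reporter; series mostly up to about 70 µM; nearly all actives have a fitted effect of over 45% in size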
How it was run: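 HepG2-AhR-luc (HG2L7.5c1) cells, 4000/well, were preincubated 5 h at 37C, exposed to compound in qHTS format for 24 hr at 37C, then given CellTiter-Fluor for 30 min; viability was read as fluorescence in the reporter wells.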

[4] = target: Peroxisome proliferator-activated receptor gamma (Homo sapiens) (UniProt P37231); test: qHTS assay to identify small molecule agonists of the peroxisome proliferator-activated receptor gamma (PPARg) signaling pathway (AID 743094; active means well fitted activation curve with a large enough effect in the signal ratio in the repeat runs, not every such curve was filed as active; the % refers to the signal ratio; further: potency means the concentration at half of the fitted maximal effect)
Chain of Peroxisome proliferator-activated receptor gamma (Homo sapiens) (P37231 whole entry, looked up): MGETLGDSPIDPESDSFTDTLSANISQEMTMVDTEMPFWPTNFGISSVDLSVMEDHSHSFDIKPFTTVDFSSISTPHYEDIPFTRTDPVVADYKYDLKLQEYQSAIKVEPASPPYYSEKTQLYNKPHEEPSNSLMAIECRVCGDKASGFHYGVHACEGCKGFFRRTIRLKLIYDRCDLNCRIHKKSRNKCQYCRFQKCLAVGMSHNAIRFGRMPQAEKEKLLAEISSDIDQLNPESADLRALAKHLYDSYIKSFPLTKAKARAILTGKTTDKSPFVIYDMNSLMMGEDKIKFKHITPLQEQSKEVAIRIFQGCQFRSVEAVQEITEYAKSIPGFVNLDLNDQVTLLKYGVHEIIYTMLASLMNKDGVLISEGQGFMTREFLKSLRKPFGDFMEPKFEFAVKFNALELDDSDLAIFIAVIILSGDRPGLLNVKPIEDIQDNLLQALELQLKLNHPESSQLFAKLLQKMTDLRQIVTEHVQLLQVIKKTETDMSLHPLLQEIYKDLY
How it was run: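 HEK293H PPARg-bla cells, 5 h settle at 37C/5% CO2; compound (DMSO) 17 h, 37C; B/G FRET substrate 1 h RT; fluorescence intensity read-out. qHTS format.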

[5] = target: Peroxisome proliferator-activated receptor gamma (Homo sapiens) (UniProt P37231); test: qHTS assay to identify small molecule antagonists of the peroxisome proliferator-activated receptor gamma (PPARg) signaling pathway (AID 743191; calls by dose curve; further: series mostly up to about 63 µM; nearly all actives have a fitted effect of over 30% in size)
How it was run: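 GeneBLAzer PPARg UAS-bla HEK293H cells carrying a UAS-driven beta-lactamase reporter were plated at 3000 cells/well, preincubated 5 h at 37C, then given compound for 17 h at 37C; LiveBLAzer B/G FRET substrate was read after 1 h at room temperature.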

[6] = qHTS assay to identify small molecule antagonists of the peroxisome proliferator-activated receptor gamma (PPARg) signaling pathway - cell viability counter screen (AID 743194); further: nearly all actives have a fitted effect of over 55% in size
How it was run: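 PPARg-UAS-bla HEK293H cells were plated, rested 5 h at 37 C, then treated with compounds plus rosiglitazone (50 nM final) for 17 h at 37 C; viability was then read by CellTiter-Glo luminescence after 30 min at room temperature.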

[7] = qHTS assay for small molecule agonists of the antioxidant response element (ARE) signaling pathway - cell viability counter screen (AID 743203; calls by dose curve; further: nearly all actives have a fitted effect of over 55% in size)
How it was run: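 Luminescence read-out (CellTiter-Glo, 30 min at room temperature) measured cell viability in the same wells as the ARE beta-lactamase reporter. HepG2 ARE-bla cells were treated with compounds for 16 hrs at 37C/5% CO2.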

[8] = qHTS assay for small molecule activators of the heat shock response signaling pathway - cell viability counter screen (AID 743209); further: nearly all actives have a fitted effect of over 50% in size
How it was run: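 HSE-bla HeLa; 1500 cells/well; overnight 37 C, 5% CO2; compound 5 h 37 C; LiveBLAzer B/G substrate 2.5 h RT; CellTiter-Glo 30 min RT; luminescence.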

[9] = qHTS assay for small molecule activators of the heat shock response signaling pathway (AID 743210; active means well fitted activation curve with a large enough effect in the signal ratio in the repeat runs, with a control signal flat, not every such curve was filed as active; the % refers to the signal ratio;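 further: HeLa cells with beta-lactamase reporter driven by heat shock elements; series mostly up to about 63 µM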)
How it was run: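 Activation of heat shock element-controlled beta-lactamase expression is measured in HeLa cells by LiveBLAzer FRET fluorescence, with compound exposure lasting 5 h at 37 C and substrate loading 2.5 h at room temperature.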

[10] = qHTS assay to identify small molecule agonists of the peroxisome proliferator-activated receptor delta (PPARd) signaling pathway - cell viability counter screen (AID 743211); further: nearly all actives have a fitted effect of over 55% in size
How it was run: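 Multiplexed format: after the 2 h room-temperature LiveBLAzer B/G FRET step, CellTiter-Glo was added to the same wells. Luminescence after 30 min gave cell viability; compound exposure was 17 h at 37C.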

[11] = target: Peroxisome proliferator-activated receptor delta (Homo sapiens) (UniProt Q03181); test: qHTS assay to identify small molecule agonists of the peroxisome proliferator-activated receptor delta (PPARd) signaling pathway (AID 743212; calls by dose curve)
Chain of Peroxisome proliferator-activated receptor delta (Homo sapiens) (Q03181 whole entry, looked up): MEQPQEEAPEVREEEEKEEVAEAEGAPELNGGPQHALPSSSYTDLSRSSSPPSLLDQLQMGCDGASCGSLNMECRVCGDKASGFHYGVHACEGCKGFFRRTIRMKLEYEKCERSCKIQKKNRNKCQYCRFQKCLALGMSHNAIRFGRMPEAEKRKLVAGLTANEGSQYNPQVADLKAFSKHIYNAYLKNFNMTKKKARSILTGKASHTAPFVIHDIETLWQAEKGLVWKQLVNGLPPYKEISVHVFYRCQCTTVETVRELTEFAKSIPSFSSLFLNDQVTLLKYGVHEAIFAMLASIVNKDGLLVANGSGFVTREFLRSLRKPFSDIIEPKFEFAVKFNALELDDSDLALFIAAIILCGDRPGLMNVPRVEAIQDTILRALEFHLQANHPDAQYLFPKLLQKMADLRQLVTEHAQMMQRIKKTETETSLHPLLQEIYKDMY
How it was run: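 Cells expressing a UAS-driven beta-lactamase reporter (PPARd-bla HEK293H) were given test compounds after a 5 h settle and kept at 37 C. Reporter activity was then measured as FRET fluorescence using LiveBLAzer B/G substrate.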

[12] = qHTS assay to identify small molecule antagonists of the peroxisome proliferator-activated receptor delta (PPARd) signaling pathway - cell viability counter screen (AID 743213); further: nearly all actives have a fitted effect of over 50% in size
How it was run: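 In this counter screen, HEK293H cells carrying a UAS-beta-lactamase reporter are co-treated with test compounds and 300 nM L165041 (final) for 17 h at 37 C; cell viability is quantified by CellTiter-Glo luminescence.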

[13] = qHTS assay to identify small molecule agonists of the farnesoid-X-receptor (FXR) signaling pathway - cell viability counter screen (AID 743218); further: nearly all actives have a fitted effect of over 45% in size
How it was run: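 Luminescence from CellTiter-Glo, read after 30 min at RT, reports viability of GeneBLAzer FXR-UAS-bla HEK 293T cells treated 16 h with compounds in the wells used for the beta-lactamase reporter.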

[14] = qHTS assay to identify small molecule antagonists of the farnesoid-X-receptor (FXR) signaling pathway - cell viability counter screen (AID 743221; active means well fitted cell-killing curve with a large enough effect in the repeat runs, not every such curve was filed as active; further: nearly all actives have a fitted effect of over 50% in size; further: potency means the concentration at half of the fitted maximal effect)
How it was run: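 CellTiter-Glo, 30 min RT, luminescence; same wells as the LiveBLAzer FRET read. Cells: FXR-UAS-bla HEK 293T. Treatment: compound with chenodeoxycholic acid 50 uM final, 16 h at 37 C.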

[15] = target: Vitamin D3 receptor (Homo sapiens) (UniProt P11473); test: qHTS assay to identify small molecule agonists of the vitamin D receptor (VDR) signaling pathway (AID 743222; calls by dose curve)
Chain of Vitamin D3 receptor (Homo sapiens) (P11473 whole entry, looked up): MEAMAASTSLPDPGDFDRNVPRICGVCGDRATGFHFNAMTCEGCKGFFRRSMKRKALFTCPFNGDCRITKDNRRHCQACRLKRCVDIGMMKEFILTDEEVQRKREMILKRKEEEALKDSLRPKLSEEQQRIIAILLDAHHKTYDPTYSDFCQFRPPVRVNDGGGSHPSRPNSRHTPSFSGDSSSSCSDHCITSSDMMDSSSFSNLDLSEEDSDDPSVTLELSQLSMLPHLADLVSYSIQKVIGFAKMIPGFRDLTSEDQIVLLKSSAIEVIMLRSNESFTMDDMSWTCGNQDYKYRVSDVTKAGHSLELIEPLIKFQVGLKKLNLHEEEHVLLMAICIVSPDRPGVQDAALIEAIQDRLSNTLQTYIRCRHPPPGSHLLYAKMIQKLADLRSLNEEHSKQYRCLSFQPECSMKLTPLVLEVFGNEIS
How it was run: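 Beta-lactamase reporter readout (LiveBLAzer B/G FRET, 2 h RT) in VDR-bla cells after 16 h compound treatment at 37C, 5% CO2; cells pre-incubated 4 h before pin transfer of DMSO solutions.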

[16] = target: Vitamin D3 receptor (Homo sapiens) (UniProt P11473); test: qHTS assay to identify small molecule antagonists of the vitamin D receptor (VDR) signaling pathway (AID 743223; active means well fitted inhibition curve with a large enough effect in the signal ratio in the repeat runs, not every such curve was filed as active; the % refers to the signal ratio)
How it was run: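 After VDR-bla cells are plated and left 4 h at 37C, DMSO-dissolved compounds and 3 nM (final) calcitriol agonist are added. Incubation continues 16 h at 37C; FRET beta-lactamase substrate then develops 2 h at room temperature.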

[17] = qHTS assay for small molecule agonists of the antioxidant response element (ARE) signaling pathway (AID 743202; active means well fitted activation curve with a large enough effect in the signal ratio in the repeat runs, not every such curve was filed as active; the % refers to the signal ratio; further: potency means the concentration at half of the fitted maximal effect)
How it was run: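 Steps: seed ARE-bla HepG2 cells (2,000/well); incubate 5 h at 37 C; add compounds by pin tool; incubate 16 h at 37 C; add FRET substrate; read fluorescence after 2 h at RT.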

[18] = target: Bile acid receptor (Homo sapiens) (UniProt Q96RI1); test: qHTS assay to identify small molecule antagonists of the farnesoid-X-receptor (FXR) signaling pathway (AID 743217; active means well fitted inhibition curve with a large enough effect in the signal ratio in the repeat runs, not every such curve was filed as active; the % refers to the signal ratio)
Chain of Bile acid receptor (Homo sapiens) (Q96RI1 whole entry, looked up): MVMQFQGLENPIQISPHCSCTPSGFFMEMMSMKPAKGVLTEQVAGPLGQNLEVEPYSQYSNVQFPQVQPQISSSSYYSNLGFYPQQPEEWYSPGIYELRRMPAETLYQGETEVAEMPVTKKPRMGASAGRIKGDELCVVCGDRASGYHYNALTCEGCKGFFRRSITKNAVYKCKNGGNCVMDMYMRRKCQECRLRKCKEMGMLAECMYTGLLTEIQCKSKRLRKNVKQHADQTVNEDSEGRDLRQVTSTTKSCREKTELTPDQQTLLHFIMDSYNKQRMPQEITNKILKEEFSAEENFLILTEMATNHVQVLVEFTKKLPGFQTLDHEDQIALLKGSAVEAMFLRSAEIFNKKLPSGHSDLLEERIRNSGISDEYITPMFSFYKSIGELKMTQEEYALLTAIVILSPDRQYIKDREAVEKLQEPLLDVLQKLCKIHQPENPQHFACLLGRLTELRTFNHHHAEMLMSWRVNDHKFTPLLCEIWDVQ
How it was run: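 Read-out: beta-lactamase FRET fluorescence (LiveBLAzer B/G substrate, 2 h, room temperature) in GeneBLAzer FXR-UAS-bla HEK 293T cells. Compounds were co-dosed with 50 uM chenodeoxycholic acid (final) and incubated 16 h at 37 °C.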

[19] = target: Bile acid receptor (Homo sapiens) (UniProt Q96RI1); test: qHTS assay to identify small molecule agonists of the farnesoid-X-receptor (FXR) signaling pathway (AID 743220; active means well fitted activation curve with a large enough effect in the signal ratio in the repeat runs, not every such curve was filed as active; the % refers to the signal ratio)
How it was run: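 FXR-UAS-bla HEK 293T cells carrying a UAS-driven beta-lactamase reporter were plated for 5 h at 37C/5% CO2, then exposed to DMSO-dissolved Tox21 10K compounds for 16 h at 37C. A LiveBLAzer B/G FRET substrate was loaded for 2 h at room temperature before fluorescence reading.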

[20] = target: Peroxisome proliferator-activated receptor delta (Homo sapiens) (UniProt Q03181); test: qHTS assay to identify small molecule antagonists of the peroxisome proliferator-activated receptor delta (PPARd) signaling pathway (AID 743215; active means well fitted inhibition curve with a large enough effect in the signal ratio in the repeat runs, not every such curve was filed as active; the % refers to the signal ratio;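 further: cells stimulated with agonist L165041 at 300 nM final during compound exposure; series mostly up to about 62 µM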)
How it was run: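 HEK293H GeneBLAzer PPARd UAS-bla reporter cells; cpd + L165041 300 nM final, 17 h 37 C; LiveBLAzer B/G FRET substrate 2 h RT; fluorescence intensity read-out. Antagonist mode.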

Measured: Potency

Cc1ccc(C(C)c2ccc(C)c(C)c2)cc1C
not listed: [17] | [18] | [19] | [20]
inactive: all other assays above

COc1ccccc1OC(=O)Oc1ccccc1OC
not listed: [5] | [11] | [18] | [19] | [20]
inactive: all other assays above

COc1ccc(OC)c(OC)c1
not listed: [9] | [10] | [11] | [17] | [20]
inactive: all other assays above

C=CC(=O)OCCOC(=O)CCC(=O)O
active: [1] 61.1 µM | [4] 54.9 µM
not listed: [7] | [10] | [11] | [13] | [16] | [17]
inactive: all other assays above

Cc1cc(O)ccc1N
active: [1] 54.8 µM | [2] 61.4 µM | [17] 21.8 µM
not listed: [5] | [9] | [12] | [14] | [15] | [16] | [19]
inactive: all other assays above

c1ccc(-c2nc[nH]c2-c2ccccc2)cc1
not listed: [10] | [15] | [16] | [17] | [18] | [19]
inactive: all other assays above

C=C(C)C(=O)OCCN(C)C
not listed: [16] | [17] | [18] | [19]
inactive: all other assays above

Cc1ccc(O)c([C@H](CCN(C(C)C)C(C)C)c2ccccc2)c1
not listed: [10] | [12] | [15] | [17] | [18] | [19] | [20]
inactive: all other assays above

N#Cc1cc2ccccc2c2ccccc12
active: [2] 61.4 µM
not listed: [10] | [17]
inactive: all other assays above

S=C(S)NCCNC(=S)S
active: [17] 60 µM
not listed: [5] | [11] | [12] | [13] | [16] | [18] | [19] | [20]
inactive: all other assays above

Cn1c(=O)c2c(ncn2CC(O)CO)n(C)c1=O (centres undefined)
not listed: [5] | [12] | [13] | [16] | [19]
inactive: all other assays above

Cn1c(NCCN(CCO)CCCc2ccc([N+](=O)[O-])cc2)cc(=O)n(C)c1=O
not listed: [5] | [9] | [12] | [15] | [18] | [19] | [20]
inactive: all other assays above

CCCCCCCC/C=C\CCCCCCCC(N)=O
not listed: [5] | [8] | [13] | [18]
inactive: all other assays above

OCC1CC2CC1C1CCC(CO)C21 (centres undefined)
active: [14] 24.5 µM
not listed: [7] | [10] | [13]
inactive: all other assays above

CCCCCC/C=C/C=O
inactive: [1] | [2] | [3] | [4] | [6] | [17] | [7] | [8] | [11] | [13] | [14]

CCOc1nc2cccc(C(=O)O)c2n1Cc1ccc(-c2ccccc2-c2nn[nH]n2)cc1
not listed: [13] | [15] | [16] | [17] | [18] | [19] | [20]
inactive: all other assays above

Oc1ccc2c(c1)OCO2
not listed: [5] | [11] | [12] | [16] | [18] | [19] | [20]
inactive: all other assays above

CCCCOc1ccc(CC(=O)NO)cc1
inactive: [1] | [2] | [3] | [4] | [5] | [6] | [7] | [8] | [9] | [16]
